Laboratory results published in PubChem BioAssay.
The source made the active and inactive calls. Unless noted, the rule behind the calls is not given here.

Tests used:
[1] = resazurin metabolic signal in HepG2 cells – cell-based, resazurin fluorescence, 24 h, PK04 Diversity Set, profiling panel (AID 1172); conditions: HepG2 viability, higher = more signal
[2] = budding yeast growth changes without added modifier – OD600, strain BY4716, 24 h, basal condition, primary screen (AID 1173); conditions: S. cerevisiae BY4716 growth, OD600, 24 h; higher = more signal, called active from +8 up or from −8 down
[3] = viability profiling in MM1S myeloma cells – cell-based, resazurin fluorescence, basal, 24 h, PK04 Diversity Set, profiling panel (AID 1174); conditions: higher = more signal, called active from +8 up or from −8 down;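 note: MM1S multiple myeloma cell line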
[4] = molecular target: Dihydroorotate dehydrogenase (quinone), mitochondrial (Plasmodium falciparum (isolate 3D7)) (UniProt Q08210); assay: inhibition of P. falciparum DHODH – biochemical, C-terminal His tag, absorbance 600 nm, primary screen (AID 1175); conditions: PfDHODH enzyme, DCIP absorbance 600 nm; higher = more signal, called active from +8 up or from −8 down;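 note: recombinant parasite enzyme with a five histidine tag at its C terminus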
Dihydroorotate dehydrogenase (quinone), mitochondrial (Plasmodium falciparum (isolate 3D7)), sequence (Q08210 whole entry, looked up): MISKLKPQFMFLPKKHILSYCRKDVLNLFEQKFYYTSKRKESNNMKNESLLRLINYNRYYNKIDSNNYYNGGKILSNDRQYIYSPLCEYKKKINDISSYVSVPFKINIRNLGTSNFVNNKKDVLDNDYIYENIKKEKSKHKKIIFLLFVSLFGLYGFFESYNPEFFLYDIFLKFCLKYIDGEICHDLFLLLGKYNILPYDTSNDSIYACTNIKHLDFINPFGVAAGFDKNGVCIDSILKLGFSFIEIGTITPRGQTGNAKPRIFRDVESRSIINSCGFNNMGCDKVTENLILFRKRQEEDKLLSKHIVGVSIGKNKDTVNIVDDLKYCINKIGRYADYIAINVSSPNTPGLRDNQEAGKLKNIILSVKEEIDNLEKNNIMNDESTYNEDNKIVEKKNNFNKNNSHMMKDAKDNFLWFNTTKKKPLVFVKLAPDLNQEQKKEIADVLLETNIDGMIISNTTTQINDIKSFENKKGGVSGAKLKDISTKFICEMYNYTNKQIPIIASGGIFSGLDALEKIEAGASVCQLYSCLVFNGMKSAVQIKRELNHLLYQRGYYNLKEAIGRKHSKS

[5] = inhibition of PAO1 biofilm formation – strain PAO1, LB-PBS medium, absorbance 600 nm, primary screen (AID 1176); conditions: P. aeruginosa PAO1 growth/biofilm, A600, 12 h; higher = more signal
[6] = growth modulation of vineyard yeast isolate – strain RM11-1a, OD600, basal, 24 h, primary screen (AID 1177);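 note: cultures grown under basal conditions with no added stressor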; conditions: S. cerevisiae RM11-1a growth, OD600, 24 h; higher = more signal, called active from +8 up or from −8 down
[7] = growth of efflux-deficient E. coli DRC39 – strain DRC39, OD650, 24 h, E. coli filamentation inducers, primary screen (AID 1178);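 note: growth measured as culture turbidity by optical density at 650 nm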; conditions: E. coli DRC39 acrAB, higher = more signal, called active from +8 up or from −8 down
[8] = growth of efflux-deficient E. coli DRC39 – strain DRC39, OD650, 48 h, E. coli filamentation inducers, primary screen (AID 1179);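 note: screen aims at cell division blockers that make cells filament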; conditions: E. coli DRC39 delta-acrAB growth, higher = more signal, called active from +8 up or from −8 down
[9] = viability profiling in RPMI8226 myeloma cells – cell-based, resazurin fluorescence, basal, 24 h, PK04 Diversity Set, profiling panel (AID 1180); conditions: higher = more signal;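 note: RPMI8826 multiple myeloma cell line at 5000 cells per well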
[10] = molecular target: E3 ubiquitin-protein ligase XIAP (Homo sapiens) (UniProt P98170); assay: small molecules binding XIAP protein – biophysical, small-molecule microarray, fluorescence 635 nm, primary screen (AID 1181); conditions: higher = more signal;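 note: score merges 667 nm emission and signal to noise over triplicate slides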
E3 ubiquitin-protein ligase XIAP (Homo sapiens), sequence (P98170 whole entry, looked up, the tested form may be a part): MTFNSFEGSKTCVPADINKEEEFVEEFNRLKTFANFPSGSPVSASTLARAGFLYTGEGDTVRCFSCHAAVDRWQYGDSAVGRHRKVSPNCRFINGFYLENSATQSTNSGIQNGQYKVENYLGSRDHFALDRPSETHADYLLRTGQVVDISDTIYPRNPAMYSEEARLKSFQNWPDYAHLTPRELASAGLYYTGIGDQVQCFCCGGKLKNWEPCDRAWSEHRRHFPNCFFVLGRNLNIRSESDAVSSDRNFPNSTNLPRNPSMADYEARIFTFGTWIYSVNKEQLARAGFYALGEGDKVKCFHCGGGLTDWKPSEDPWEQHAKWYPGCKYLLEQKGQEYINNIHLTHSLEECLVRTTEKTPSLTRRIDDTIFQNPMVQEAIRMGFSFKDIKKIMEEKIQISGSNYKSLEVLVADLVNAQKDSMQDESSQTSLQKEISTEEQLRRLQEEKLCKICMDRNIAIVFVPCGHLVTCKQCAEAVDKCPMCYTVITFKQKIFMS

[11] = system: XIP peptide (Xip251-270) binding; assay: XIP fragment 251-270 binding compounds – biochemical, small-molecule microarray, fluorescence 635/667 nm, 0.1 µg/mL protein, primary screen (AID 1182); conditions: fluorescent protein binding, 635 nm, higher = more signal, called active from +8 up or from −8 down
[12] = system: XIP peptide (Xip251-270); assay: compounds binding XIP fragment 251-270 – biochemical, small-molecule microarray, fluorescence 635/667 nm, 0.5 µg/mL protein, primary screen (AID 1183); conditions: fluorescence 635 nm, higher = more signal
[13] = blood-stage malaria parasite viability loss – strain 3D7, DAPI fluorescence, 100 nL, primary screen (AID 1184);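 note: parasites grown inside human red blood cells in medium with human serum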; conditions: P. falciparum 3D7 growth, 3 d, higher = more signal
[14] = molecular target: Homeobox protein Hox-A13 (Mus musculus) (UniProt Q62424); assay: disruptors of Hoxa13 oligonucleotide interaction – biochemical, fluorescence polarization, labeled oligonucleotide, primary screen (AID 1185); conditions: Hoxa13:DNA binding, 15 min, higher = more signal, called active from +8 up or from −8 down
Homeobox protein Hox-A13 (Mus musculus), sequence (Q62424 whole entry, looked up): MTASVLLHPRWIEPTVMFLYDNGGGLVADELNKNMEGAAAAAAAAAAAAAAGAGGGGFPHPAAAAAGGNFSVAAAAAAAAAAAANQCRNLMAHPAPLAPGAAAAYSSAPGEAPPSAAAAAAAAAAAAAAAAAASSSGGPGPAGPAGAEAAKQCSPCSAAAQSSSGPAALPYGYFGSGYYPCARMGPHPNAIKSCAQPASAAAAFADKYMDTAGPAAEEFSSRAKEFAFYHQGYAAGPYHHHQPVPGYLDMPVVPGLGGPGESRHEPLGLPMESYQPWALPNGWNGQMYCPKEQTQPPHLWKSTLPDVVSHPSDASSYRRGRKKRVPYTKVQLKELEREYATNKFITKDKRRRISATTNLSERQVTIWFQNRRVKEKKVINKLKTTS

SMILES	z-score [1]	z-score [2]	z-score [3]	composite z-score [4]	z-score [5]	z-score [6]	z-score [7]	z-score [8]	z-score [9]	composite z-score [10]	composite z-score [11]	composite z-score [12]	z-score [13]	z-score [14]
CC(C)=CCCC(C)=CCON=C1C[C@@H](O)[C@@H](O)[C@@H]2[C@@H]3C(=O)N(C[C@@H]4CCCO4)C(=O)[C@@H]3CC[C@H]12	0.164	-1.72 (inactive)	-0.58 (inactive)	0.0911 (inactive)	0.295 (inactive)	1.8 (inactive)	-0.169 (inactive)	-0.543 (inactive)	-0.251	-0.217	0.243 (inactive)	0.378	-0.0721	-3.8 (inactive)
O=c1n(Cc2cc3c(cc2Cl)OCO3)c(=O)n2n1CC[C@@H]1C(=NOC[C@@H](O)COCc3ccco3)[C@H]3O[C@H]3[C@@H](O)[C@@H]12	-0.0975	0.919 (inactive)	-0.316 (inactive)	0.634 (inactive)	0.471 (inactive)	0.716 (inactive)	-0.133 (inactive)	-0.527 (inactive)	-0.614	-0.0252	-0.45 (inactive)	0.108	-0.181	-0.786 (inactive)
COC(=O)[C@@H]1CC[C@@H](C)[C@H](c2ccc(Br)cc2)N1	0.0869	-0.176 (inactive)	-0.0484 (inactive)	-0.275 (inactive)	0.766 (inactive)	-0.0446 (inactive)	-0.234 (inactive)	-0.0612 (inactive)	0.429	0.0548	-0.0456 (inactive)	0.0425	0.303	-1.98 (inactive)
COC(=O)[C@H](C)NC(=O)CCC1CC(OC(=O)NCCc2ccc(F)cc2)CC2(CCCC(COC(=O)NCc3cccc(C(F)(F)F)c3)O2)O1 (stereo not given in full)	-0.0701	1.05 (inactive)	0.045 (inactive)	-0.302 (inactive)	0.59 (inactive)	0.744 (inactive)	0.696 (inactive)	0.602 (inactive)	0.436	0.103	0.64 (inactive)	0.517	-0.506	-6.12 (inactive)
CCOC(=O)[C@H](Cc1ccccc1)NC(=O)CCC1CC(OC(=O)NCCc2ccc(F)cc2)CC2(CCCC(COC(=O)NCC3CCCCC3)O2)O1 (stereo not given in full)	0.211	-0.362 (inactive)	0.368 (inactive)	-0.189 (inactive)	0.781 (inactive)	0.869 (inactive)	0.828 (inactive)	1.21 (inactive)	0.772	-0.0009	0.233 (inactive)	0.605	-1.82	-2.33 (inactive)
CCN1C(=O)[C@H]2[C@H]3[C@H](O)[C@H](O)CC(=NO[C@@H](C)c4cn([C@H](CO)Cc5ccccc5)nn4)[C@@H]3CC[C@H]2C1=O	-0.817	0.833 (inactive)	-0.866 (inactive)	-0.642 (inactive)	0.135 (inactive)	0.47 (inactive)	0.121 (inactive)	-0.336 (inactive)	-0.504	0.0451	1.13 (inactive)	0.814	0.032	-2.02 (inactive)
CCOC(=O)[C@H](Cc1ccccc1)NC(=O)CCC1CC(OC(=O)NCCc2ccc(F)cc2)CC2(CCCC(COC(=O)NCCOC)O2)O1 (stereo not given in full)	-0.154	-0.664 (inactive)	-0.195 (inactive)	-1.47 (inactive)	0.487 (inactive)	0.128 (inactive)	1.21 (inactive)	0.195 (inactive)	0.673	-0.242	1.99 (inactive)	0.0681	-0.218	-6.28 (inactive)
CCOC(=O)[C@H](CC(C)C)NC(=O)CCC1CC(OC(=O)NCc2cccc3ccccc23)CC2(CCCC(COC(=O)NCCc3ccc(Cl)cc3)O2)O1 (stereo not given in full)	0.568	-1.89 (inactive)	1.15 (inactive)	-1.16 (inactive)	0.262 (inactive)	-1.2 (inactive)	0.389 (inactive)	-0.214 (inactive)	1.3	-0.0559	-0.0551 (inactive)	0.111	-1.61	-4.02 (inactive)
CC(=O)OC[C@H]1O[C@H](CCON=C2[C@H]3CCn4c(=O)n(-c5ccccc5)c(=O)n4[C@H]3[C@H](O)[C@@H]3O[C@H]23)C=C[C@@H]1OC(C)=O	-0.609	0.0957 (inactive)	-3.19 (inactive)	0.33 (inactive)	-0.95 (inactive)	0.393 (inactive)	0.785 (inactive)	1.17 (inactive)	-0.759	-0.148	0.149 (inactive)	-0.325	-0.374	-1.83 (inactive)
CC(C)CON=C1C[C@@H](O)[C@@H](O)[C@@H]2[C@@H]3C(=O)N(C[C@@H]4CCCO4)C(=O)[C@@H]3CC[C@@H]12	-0.192	0.526 (inactive)	0.22 (inactive)	-0.223 (inactive)	0.152 (inactive)	-0.541 (inactive)	0.276 (inactive)	0.663 (inactive)	1.15	-0.266	-0.0867 (inactive)	0.205	0.192	-0.771 (inactive)
